Test results reported in PubChem BioAssay (EPA / NIEHS).
Activity calls are given as the source filed them. The calls were made as follows: active = hit-call score of the fitted dose curve at least 0.9, where 1 is the maximum; inactive = score below 0.9.

How the values were obtained:
[1] = ATG_DR4_LXR_CIS: Attagene CIS-FACTORIAL HepG2 Assay for human Liver X Receptor (LXR), DR4 submotif (AID 2282929); settings: HepG2 Attagene DR4 cis-reporter, mRNA transcription; AC50: actives raise or lower the signal unless noted; outcome: actives raise or lower the signal unless noted
How it was run: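 HepG2 cells transiently transfected with cis-promoter-driven multiplexed reporter units (DR4 element) were dosed for 24 h. Reporter mRNA was quantified by RT-PCR, fluorescent primer extension, HpaI digestion and capillary electrophoresis; bidirectional fitting versus DMSO baseline.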

[2] = target: Aryl hydrocarbon receptor (Homo sapiens) (UniProt P35869); experiment: ATG_Ahr_CIS: Attagene CIS-FACTORIAL HepG2 Assay for human Aryl Hydrocarbon Receptor (Ahr) (AID 2282930); settings: HepG2 AhR cis-factorial reporter transcription; actives raise or lower the signal
Chain of Aryl hydrocarbon receptor (Homo sapiens) (P35869 whole entry, looked up): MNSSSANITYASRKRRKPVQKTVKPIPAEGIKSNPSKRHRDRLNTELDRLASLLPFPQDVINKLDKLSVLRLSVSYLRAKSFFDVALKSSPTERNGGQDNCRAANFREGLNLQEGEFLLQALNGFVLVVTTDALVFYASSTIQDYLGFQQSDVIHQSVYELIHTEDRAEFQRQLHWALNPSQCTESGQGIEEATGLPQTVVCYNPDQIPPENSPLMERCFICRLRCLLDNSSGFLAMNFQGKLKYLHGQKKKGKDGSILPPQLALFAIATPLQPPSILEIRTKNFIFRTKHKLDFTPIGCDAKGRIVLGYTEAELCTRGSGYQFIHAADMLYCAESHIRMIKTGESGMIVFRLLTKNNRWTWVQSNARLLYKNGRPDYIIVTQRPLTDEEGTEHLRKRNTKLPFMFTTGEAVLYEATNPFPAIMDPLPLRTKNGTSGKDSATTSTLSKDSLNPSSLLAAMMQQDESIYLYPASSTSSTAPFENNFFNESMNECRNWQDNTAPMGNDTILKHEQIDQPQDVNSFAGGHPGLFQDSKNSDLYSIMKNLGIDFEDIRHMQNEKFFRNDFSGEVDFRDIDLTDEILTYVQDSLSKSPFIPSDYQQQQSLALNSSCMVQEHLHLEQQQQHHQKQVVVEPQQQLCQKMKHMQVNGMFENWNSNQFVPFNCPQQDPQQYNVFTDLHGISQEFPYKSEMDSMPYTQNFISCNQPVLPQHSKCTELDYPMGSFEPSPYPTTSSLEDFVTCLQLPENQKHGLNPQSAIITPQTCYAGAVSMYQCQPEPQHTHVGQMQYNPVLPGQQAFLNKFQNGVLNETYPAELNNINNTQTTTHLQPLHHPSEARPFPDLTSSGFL
How it was run: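 Following 24 h of chemical dosing, transfected HepG2 liver cells with cis-driven reporter units were lysed for RNA; reporter mRNA was quantified via RT-PCR and capillary electrophoresis, and responses fitted bidirectionally from DMSO.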

[3] = ATG_AP_1_CIS: Attagene CIS-FACTORIAL HepG2 Assay for human Activator Protein 1 (AP-1) (AID 2282931); settings: HepG2 Attagene cis-factorial AP-1 reporter mRNA; actives raise or lower the signal
How it was run: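 HepG2 cells transiently transfected with cis-element-driven multiplex reporter units; 24 h compound exposure. Reporter mRNA quantified by RT-PCR, FAM-labelled fragments resolved by capillary electrophoresis; bidirectional fit versus DMSO baseline.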

[4] = ATG_AP_2_CIS: Attagene CIS-FACTORIAL HepG2 Assay for human Activator Protein 2 (AP-2) (AID 2282932); settings: HepG2 AP-2 cis-reporter, Attagene transcription factor profiling; AC50: actives raise or lower the signal unless noted; outcome: actives raise or lower the signal unless noted
How it was run: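 HepG2 cells were transiently transfected with multiple cis-promoter reporter transcription units and dosed for 24 h. Reporter mRNA was measured by RT-PCR with capillary electrophoresis fluorescence; bidirectional fits relative to DMSO baseline.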

[5] = ATG_BRE_CIS: Attagene CIS-FACTORIAL HepG2 Assay for human Bone Morphogenetic Protein (BMP) Response Element (BRE) (AID 2282933); settings: HepG2 BMP response element reporter, Attagene transcription factor profiling; actives raise or lower the signal
How it was run: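 Endogenous transcription factor activity read in transiently transfected HepG2 cells after 24 h chemical exposure. Bidirectional curve fitting against DMSO; readout is reporter transcript level by RT-PCR with capillary electrophoresis of labelled products.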

[6] = target: Retinoic acid receptor alpha (Homo sapiens) (UniProt P10276); experiment: ATG_DR5_RAR_CIS: Attagene CIS-FACTORIAL HepG2 Assay for human Retinoic Acid Receptor Alpha (RARE), DR5 submotif (AID 2282934); settings: HepG2 Attagene cis-factorial RARE DR5 reporter, mRNA; actives raise or lower the signal
Chain of Retinoic acid receptor alpha (Homo sapiens) (P10276 whole entry, looked up): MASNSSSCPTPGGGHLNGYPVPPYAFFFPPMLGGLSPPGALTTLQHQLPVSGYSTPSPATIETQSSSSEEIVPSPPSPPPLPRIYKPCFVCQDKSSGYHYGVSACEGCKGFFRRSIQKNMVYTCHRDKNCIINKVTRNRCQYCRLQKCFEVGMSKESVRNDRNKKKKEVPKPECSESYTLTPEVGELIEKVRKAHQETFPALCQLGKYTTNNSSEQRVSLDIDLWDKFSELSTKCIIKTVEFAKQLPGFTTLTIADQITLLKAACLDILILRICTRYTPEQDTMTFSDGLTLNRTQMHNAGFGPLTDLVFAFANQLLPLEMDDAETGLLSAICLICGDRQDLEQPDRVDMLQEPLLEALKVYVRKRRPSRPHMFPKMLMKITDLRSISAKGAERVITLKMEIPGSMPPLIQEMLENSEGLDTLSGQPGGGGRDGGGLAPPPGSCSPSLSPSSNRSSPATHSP
How it was run: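 Transfected HepG2 reporter cells are exposed to chemicals for 24 h. Then RNA is extracted and the DR5 element reporter transcript is measured by RT-PCR and capillary electrophoresis, with bidirectional curve fitting relative to DMSO.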

[7] = target: Transcription factor E2F1 (Homo sapiens) (UniProt Q01094); experiment: ATG_E2F_CIS: Attagene CIS-FACTORIAL HepG2 Assay for human E2F Transcription Factor 1 (AID 2282935); settings: HepG2 Attagene cis-reporter, E2F reporter RNA transcripts; actives raise or lower the signal
Chain of Transcription factor E2F1 (Homo sapiens) (Q01094 whole entry, looked up): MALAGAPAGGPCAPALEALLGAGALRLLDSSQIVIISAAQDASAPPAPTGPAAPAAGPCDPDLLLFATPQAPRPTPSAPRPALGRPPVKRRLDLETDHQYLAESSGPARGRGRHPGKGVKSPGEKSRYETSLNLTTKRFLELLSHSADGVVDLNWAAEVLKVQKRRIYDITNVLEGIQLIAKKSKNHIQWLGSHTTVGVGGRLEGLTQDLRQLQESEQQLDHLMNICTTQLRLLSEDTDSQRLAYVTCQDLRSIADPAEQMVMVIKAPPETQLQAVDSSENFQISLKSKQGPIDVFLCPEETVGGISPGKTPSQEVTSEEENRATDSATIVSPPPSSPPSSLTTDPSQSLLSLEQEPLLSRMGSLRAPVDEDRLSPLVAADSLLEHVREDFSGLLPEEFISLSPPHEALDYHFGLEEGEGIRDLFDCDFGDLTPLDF
How it was run: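 HepG2 cells transiently transfected with multiplexed cis-element reporter units, dosed for 24 h. Reporter mRNA measured by RT-PCR, 6-FAM primer-extension labeling, HpaI digestion and capillary electrophoresis; bidirectional fit versus DMSO baseline.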

[8] = ATG_E_Box_CIS: Attagene CIS-FACTORIAL HepG2 Assay for human Enhancer Box (E-box) (AID 2282936); settings: HepG2 E-box cis-reporter transcription, actives raise or lower the signal
How it was run: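 HepG2 cells transiently transfected with multiplexed cis-element reporter units sensing endogenous transcription factor activity; 24 h compound exposure. Reporter mRNA measured by RT-PCR, 6-FAM primer extension, HpaI digestion and capillary electrophoresis; bidirectional fit versus DMSO.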

[9] = ATG_M_61_CIS: Attagene CIS-FACTORIAL HepG2 Assay for M61 Transcription Factor (Internal Marker) (AID 2282937); settings: HepG2 Attagene CIS-FACTORIAL M61 internal marker reporter; actives raise or lower the signal
How it was run: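 HepG2 cells transiently transfected with cis-element-driven multiple reporter transcription units, dosed for 24 h. Reporter mRNA measured by RT-PCR, 6-FAM primer-extension labelling, HpaI digestion and capillary electrophoresis; bidirectional fit versus DMSO baseline.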

[10] = ATG_EGR_CIS: Attagene CIS-FACTORIAL HepG2 Assay for human Early Growth Response 1 (EGR1) (AID 2282938); settings: HepG2 Attagene CIS-FACTORIAL EGR reporter mRNA; actives raise or lower the signal
How it was run: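 HepG2 cells transiently transfected with cis-promoter-driven multiplexed reporter transcription units; reporter mRNA measured 24 h after compound dosing by RT-PCR, 6-FAM primer extension, HpaI digestion and capillary electrophoresis. Bidirectional fit versus DMSO baseline.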

[11] = ATG_M_19_CIS: Attagene CIS-FACTORIAL HepG2 Assay for M19 Transcription Factor (Internal Marker) (AID 2282939); settings: HepG2 Attagene CIS-FACTORIAL M19 internal marker reporter; actives raise or lower the signal
How it was run: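 Internal marker readout, fitted in both directions against DMSO, from HepG2 cells carrying transfected cis-element reporter constructs; RT-PCR and capillary electrophoresis of reporter mRNA after 24 h exposure.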

[12] = ATG_Ets_CIS: Attagene CIS-FACTORIAL HepG2 Assay for human Erythroblast Transformation Specific (ETS) (AID 2282941); settings: HepG2 ETS cis-reporter transcription; AC50: actives raise or lower the signal unless noted; outcome: actives raise or lower the signal unless noted
How it was run: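 HepG2 cells transiently transfected with cis-promoter reporter transcription units were dosed for 24 h; reporter mRNA was measured by RT-PCR, 6-FAM primer extension, HpaI digestion and capillary electrophoresis, with bidirectional fitting against DMSO baseline.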

[13] = target: Hepatocyte nuclear factor 3-beta (Homo sapiens) (UniProt Q9Y261); experiment: ATG_FoxA2_CIS: Attagene CIS-FACTORIAL HepG2 Assay for human Forkhead box A2 (FOXA2) (AID 2282942); settings: HepG2 cis-reporter transcription factor activity, 24 h; actives raise or lower the signal
Chain of Hepatocyte nuclear factor 3-beta (Homo sapiens) (Q9Y261 whole entry, looked up): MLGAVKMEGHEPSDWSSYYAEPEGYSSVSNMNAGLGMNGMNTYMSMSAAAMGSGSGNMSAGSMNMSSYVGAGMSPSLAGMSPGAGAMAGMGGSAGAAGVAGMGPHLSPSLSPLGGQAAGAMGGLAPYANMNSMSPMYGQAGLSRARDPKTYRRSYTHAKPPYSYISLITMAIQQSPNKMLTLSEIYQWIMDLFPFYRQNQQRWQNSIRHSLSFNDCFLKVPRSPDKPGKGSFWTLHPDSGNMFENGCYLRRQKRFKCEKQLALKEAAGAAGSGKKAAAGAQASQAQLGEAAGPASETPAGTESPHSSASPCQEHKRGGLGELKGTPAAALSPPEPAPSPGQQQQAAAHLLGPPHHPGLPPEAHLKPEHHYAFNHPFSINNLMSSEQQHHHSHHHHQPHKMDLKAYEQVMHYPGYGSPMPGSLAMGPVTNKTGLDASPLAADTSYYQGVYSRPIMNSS
How it was run: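 HepG2 cells transiently transfected with multiple cis-regulated reporter transcription units, dosed for 24 h. Reporter mRNA measured by RT-PCR, 6-FAM labelling, HpaI digestion and capillary electrophoresis; bidirectional fitting against DMSO baseline.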

[14] = ATG_FoxO_CIS: Attagene CIS-FACTORIAL HepG2 Assay for human Forkhead box O (FoxO) (AID 2282943); settings: HepG2 Attagene cis-reporter, FoxO element, mRNA; actives raise or lower the signal
How it was run: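 24 h chemical exposure, HepG2 with transient cis-MRTU transfection. RNA extraction, oligo(dT) RT, reporter-specific PCR, primer-extension labelling, HpaI digestion, CE fragment analysis; bidirectional fit, DMSO baseline.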

[15] = ATG_GATA_CIS: Attagene CIS-FACTORIAL HepG2 Assay for human GATA Binding Protein (AID 2282944); settings: HepG2 GATA cis-element reporter, Attagene multiplex mRNA; actives raise or lower the signal
How it was run: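 Reporter transcripts from a GATA cis-regulated unit, among multiplexed reporters in transfected HepG2 cells, were measured by RT-PCR with capillary electrophoresis after 24 h dosing. Induction or loss scored relative to DMSO.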

[16] = ATG_GLI_CIS: Attagene CIS-FACTORIAL HepG2 Assay for human Zinc Finger Protein GLI1 (AID 2282945); settings: HepG2, Attagene cis-factorial reporter mRNA, GLI element; actives raise or lower the signal
How it was run: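 HepG2 cells transiently transfected with cis-promoter multiplexed reporter units report endogenous transcription factor activity. After 24 h chemical exposure, reporter mRNA was quantified by RT-PCR, 6-FAM labelling, HpaI digestion and capillary electrophoresis, with bidirectional fitting against DMSO.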

[17] = target: Bile acid receptor (Homo sapiens) (UniProt Q96RI1); experiment: ATG_IR1_CIS: Attagene CIS-FACTORIAL HepG2 Assay for human Nuclear Receptor Subfamily 1 Group H Member 4 (NR1H4), IR1 submotif (AID 2282946); settings: IR1 reporter transcription, actives raise or lower the signal
Chain of Bile acid receptor (Homo sapiens) (Q96RI1 whole entry, looked up): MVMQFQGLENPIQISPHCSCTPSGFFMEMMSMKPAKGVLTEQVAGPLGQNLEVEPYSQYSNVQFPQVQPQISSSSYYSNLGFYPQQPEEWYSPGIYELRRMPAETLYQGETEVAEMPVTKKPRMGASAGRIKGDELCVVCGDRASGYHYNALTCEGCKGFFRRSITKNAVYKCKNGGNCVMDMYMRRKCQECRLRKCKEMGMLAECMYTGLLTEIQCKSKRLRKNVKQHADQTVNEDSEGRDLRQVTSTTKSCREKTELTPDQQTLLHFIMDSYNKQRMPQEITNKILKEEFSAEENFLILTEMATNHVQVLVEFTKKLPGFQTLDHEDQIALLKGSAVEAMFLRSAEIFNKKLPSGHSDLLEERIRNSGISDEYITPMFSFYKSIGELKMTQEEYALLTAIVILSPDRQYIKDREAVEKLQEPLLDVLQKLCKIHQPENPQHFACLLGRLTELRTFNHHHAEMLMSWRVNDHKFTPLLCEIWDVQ
How it was run: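 Transient MRTU transfection, HepG2; 24 h dosing; RNA → RT-PCR → 6-FAM primer extension → HpaI digest → capillary electrophoresis fluorescence. Gain/loss of signal fitted relative to DMSO.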

[18] = ATG_GRE_CIS: Attagene CIS-FACTORIAL HepG2 Assay for human Glucocorticoid Response Elements (GRE) (AID 2282947); settings: HepG2 GRE cis-reporter, Attagene multiplex mRNA; AC50: actives raise or lower the signal unless noted; outcome: actives raise or lower the signal unless noted
How it was run: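 HepG2 cells transiently transfected with multiple cis-promoter reporter units measure endogenous TF activity; 24 h compound exposure. Reporter mRNA quantified by RT-PCR, FAM labelling, HpaI digestion and capillary electrophoresis; bidirectional fit vs DMSO baseline.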

[19] = ATG_ISRE_CIS: Attagene CIS-FACTORIAL HepG2 Assay for human Interferon Regulatory Factor 1 (IRF1) binding to an Interferon-Stimulated Response Element (ISRE) (AID 2282948); settings: HepG2 ISRE cis-reporter (Attagene), mRNA transcription readout; actives raise or lower the signal
How it was run: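 HepG2 cells transiently transfected with multiplexed cis-promoter reporter units; after 24 h compound exposure, reporter mRNA quantified by RT-PCR, FAM labelling, HpaI digestion and capillary electrophoresis. Bidirectional fit versus DMSO baseline.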

[20] = ATG_ERE_CIS: Attagene CIS-FACTORIAL HepG2 Assay for Estrogen Response Element (ERE) (AID 2282940); settings: HepG2 ERE cis-reporter, Attagene RNA transcript; actives raise or lower the signal
How it was run: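 After 24 h compound treatment, RNA from transfected HepG2 cells was reverse-transcribed, reporter cDNA PCR-amplified, FAM-labelled, HpaI-cut and resolved by capillary electrophoresis. ERE-driven cis reporter transcripts reflect endogenous factors; gain or loss scored against DMSO.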

Measured: outcome

O=S(=O)(O)c1ccccc1
not listed: [20]
inactive: all other assays above

Brc1ccc(Oc2ccc(Br)cc2Br)cc1
not listed: [11] | [18]
inactive: all other assays above

CCCCCCCCCCCC
not listed: [17] | [20]
inactive: all other assays above

O=C(F)C(F)(F)C(F)(F)C(F)(F)C(F)F
not listed: [13] | [18]
inactive: all other assays above
